Screens deposited in PubChem BioAssay by National Center for Advancing Translational Sciences (NCATS).
The full list was thinned out, with hits kept by preference.
IMPase Li cell – cell-permeable IMPase inhibitors with lithium potentiation. AID 1457. Potency, µM (top dose mostly 59.4 µM), for inactives: at the highest dose activity, negative = IMPase inhibition, hits mostly inhibitors. 210,000 tested, 0.35% active. CHO-M1 cells, IP1 TR-FRET (IP-One), carbachol + lithium;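 further: IP1 builds up when IMPase is blocked and the TR-FRET signal falls; potency means the concentration at half of the fitted maximal effect; plate controls were basal vehicle for no effect and high inhibitor control for full effect; nearly all actives have a fitted effect of over 50% in size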
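Lithium-sensitised IP1 accumulation assay; M1-expressing CHO cells treated 30 min at 37C with compound. Competitive antibody detection by time-resolved FRET followed a 10 min room-temperature lysis step.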
IMPase cell inh – cell-permeable inhibitors of inositol monophosphatase (IMPase). P97697. CHO-M1 cells, IP1 accumulation, HTRF TR-FRET ratio. inhibition (IP1 accumulation), % at 46.1 µM. 120,000 tested, under 10 active. AID 901; active means well fitted curve in the direction sought with a large enough effect in the signal ratio, not every such curve was filed as active; inconclusive means small, poorly fitted or top-dose-only effect, or a change in a side signal; inactive means no such curve, though single readings can be large or run the other way; the % refers to the signal ratio;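 further: cells stimulated with carbachol in lithium chloride buffer; plate controls were DMSO basal wells for no effect and reference inhibitor wells for full effect; higher means more IMPase inhibition seen as more IP1 and lower FRET ratio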
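The IP-One HTRF competitive assay in carbachol-stimulated CHO-M1 cells quantifies cellular IP1. Compounds spanned up to 46 uM final, and activity is expressed as AC50 from concentration-response fits of the ratio and donor data.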
PNC assembly inh – blocks assembly of the perinucleolar compartment; PC3M PTB-GFP, PNC prevalence imaging, 16 h; active compounds read low; activity change (PNC), negative = inhibition, % at 10 µM; 140,000 tested, 3.1% active;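 active means readout at or below -70, meaning at least 70% loss of cells showing the perinucleolar compartment, a nuclear body marking cancer cells; inconclusive means readout between -30 and a set limit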;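 further: plate controls were DMSO wells for no effect and camptothecin positive control wells for full effect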
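Read-out is percentage of cells bearing a perinucleolar compartment, from automated 20x imaging of fixed, Hoechst-stained PC3M PTB-GFP cells. Cells were seeded 4 h, then exposed 16 h to compound (23 nl of library stock) in duplicate plates.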
ALOX12 inhib – inhibitors of human 12-lipoxygenase (ALOX12). P18054. purified 12-hLO, xylenol orange hydroperoxide absorbance. Potency, µM (doses to about 57.1 µM), for the others: top-dose activity change, negative = inhibition, usual class: inhibitors. 150,000 tested, 0.12% active; further: potency means the concentration at half of the fitted maximal effect; nearly all actives have a fitted effect of over 55% in size
Target sequence (P18054 whole entry, looked up): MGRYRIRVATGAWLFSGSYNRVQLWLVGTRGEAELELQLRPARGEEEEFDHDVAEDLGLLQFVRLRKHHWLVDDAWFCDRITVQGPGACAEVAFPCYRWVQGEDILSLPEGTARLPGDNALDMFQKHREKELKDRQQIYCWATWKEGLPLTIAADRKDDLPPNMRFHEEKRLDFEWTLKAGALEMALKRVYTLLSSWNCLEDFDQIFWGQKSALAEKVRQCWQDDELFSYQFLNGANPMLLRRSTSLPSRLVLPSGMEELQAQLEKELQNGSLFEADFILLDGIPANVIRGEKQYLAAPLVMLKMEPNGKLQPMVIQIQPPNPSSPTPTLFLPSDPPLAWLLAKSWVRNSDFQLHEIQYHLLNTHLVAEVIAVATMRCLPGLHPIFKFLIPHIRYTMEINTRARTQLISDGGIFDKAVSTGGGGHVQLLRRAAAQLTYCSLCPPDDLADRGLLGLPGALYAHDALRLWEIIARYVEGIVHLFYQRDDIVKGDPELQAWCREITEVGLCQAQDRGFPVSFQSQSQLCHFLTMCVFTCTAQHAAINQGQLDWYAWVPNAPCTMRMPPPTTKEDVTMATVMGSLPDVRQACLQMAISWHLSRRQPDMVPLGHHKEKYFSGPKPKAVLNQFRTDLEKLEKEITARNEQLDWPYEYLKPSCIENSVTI
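Lipoxygenase turnover measured by absorbance at 573 and 405 nm after Fe-XO development. Human 12hLO 150 nM, arachidonate 40 uM, pH 7.0 Hepes buffer with detergent; 15 min compound preincubation, 30 min reaction.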
An asterisk follows results filed as active; ? = inconclusive; . = no result given; [ ] = dose if it differs, or a comment. Unless noted, the call rests on the fitted dose curve; in most records, active means well fitted curve in the direction sought with a large enough effect; inconclusive means small, poorly fitted or top-dose-only effect, or another doubt; inactive means no such curve, though single readings can be large; an effect the other way counts as inactive or inconclusive. Unless noted, on the % scale 0 is the no-effect control and ±100 the full control effect.

SMILES	IMPase Li cell	IMPase cell inh	PNC assembly inh	ALOX12 inhib
COc1ccc(N2C(=O)NC3CC2(C)Oc2ccccc23)cc1OC (stereo unspecified)	2%[38.3 µM]	-3	20	3%
Cc1ccc(N/C=C/C(=O)c2ccc(C)cc2)cc1	20%[38.3 µM]	-12	-7	2µM*
c1ccc(-c2nc(-c3cccc4ccccc34)c(NC3CCCCC3)o2)cc1	24%	.	.	5%
Cc1ccc(NS(=O)(=O)c2ccc(C(=O)N3CCCN(C)CC3)cc2)cc1	4%[38.3 µM]	9	-100*	-6%
N#CCC(=O)Nc1ccc(C(=O)OCC(=O)Nc2ccccc2-c2ccccc2)cc1	4%	.	.	.
COc1ccc(N2CC(O)=C(c3nc4ccccc4s3)C2=N)cc1	14µM*	9	24	-2%
Cc1ccc(NC(=O)CN2C(=O)NC3(CCC(C)CC3)C2=O)c(Cl)c1 (stereo unspecified)	-9%[38.3 µM]	-9	-127*	-1%
Cc1ccc(-c2csc(NC(=O)CSc3nc(C)cc(=O)[nH]3)n2)cc1	35%[38.3 µM]	-4	-89*	-17%
COc1ccc([C@@H]2[C@@H](O)[C@H](O)[C@@H](C)N2C)cc1OC	18%	.	.	.
Cc1c(Cl)cnc(NC(=O)COC(=O)c2ccc3ncsc3c2)c1Cl	-4%	.	-15	2%
Cc1nn2c(N)c(C#N)cnc2c1-c1ccccc1	5%	5	-82*	-5%
CC(C)(C)NC(=O)CSc1nc(O)cc(=O)[nH]1	-5%	.	-14	2%
COc1cc(-c2cccs2)cc(=O)c2c(C)oc(C)c12	6%[38.3 µM]	1	-96*	?
C=CCn1c(C)c(C(C)=O)c(SC)nc1=S	4%[38.3 µM]	1	-84*	0%
CC(Oc1ccc(Cl)cc1Cl)C(=O)Nn1cnnc1 (stereo unspecified)	-3%	-3	-119*	4%
O=C(Nc1ccccc1Cl)N1CCn2c(nc3ccccc32)C1	-17%[38.3 µM]	5	-111*	3%
C=C(C)C(N)=O	10%	.	.	-2%
COc1ccc(CCNC(=O)/C(=C/c2cccnc2)NC(=O)c2ccccc2)cc1OC	2%	.	.	.
COC(=O)c1ccc2c(=O)n3c(nc2c1)SCC(c1ccccc1)=N3	10µM*	1	36	2%
CCC(Oc1ccccc1)C(=O)Nc1nnc(C(F)(F)F)s1 (stereo unspecified)	-3%	-10	?	4%
COc1cccc([C@@H]2Oc3ccc(Br)cc3[C@H](O)[C@H]2O)c1	-5%	.	.	.
CC(C)CNC(=O)CSc1nnc(-c2cccc(S(=O)(=O)N3CCCCC3)c2)o1	?	?	-128*	-4%
CCOC(=O)c1c(C)[nH]c(=S)c(C#N)c1-c1ccc(Cl)cc1	-3%	.	-108*	-10%
CCN(C(=O)CN1CCOCC1)c1c(N)n(Cc2ccccc2)c(=O)[nH]c1=O	-1%	.	.	.
CCn1ncc(C2=NOC(C(=O)NCc3ccc(Cl)cc3)C2)c1C (stereo unspecified)	11%[38.3 µM]	7	-82*	-5%
SMILES	IMPase Li cell	IMPase cell inh	PNC assembly inh	ALOX12 inhib
CC[n+]1c(/C=C/C=C/N(C(C)=O)c2ccccc2)sc2cc(OC)ccc21	45%	.	?	-8%
Cc1ccnc(NC(=O)CN(C)S(=O)(=O)c2cccc3nsnc23)c1	-6%[38.3 µM]	7	64	-1%
COc1ccccc1-c1nc(-c2ccc(C)nc2OC)no1	6%	-6	-98*	-6%
O=C(NCc1ccco1)c1cccc(NC(=O)c2ccccc2)c1	2%[38.3 µM]	0	22	8%
C=CCn1c(SCC(=O)Nc2ccc3c(c2)OCCO3)nnc1-c1ccccn1	-10%[38.3 µM]	?	-81*	-1%
CCOC(=O)CC1C(=O)NCCN1S(=O)(=O)c1cc(Cl)c(Cl)cc1Cl (stereo unspecified)	-7%[38.3 µM]	-7	-98*	2%
Cc1ccc(-n2c(C)cc(C(=O)COC(=O)c3ccc[nH]c3=O)c2C)cc1	-3%	.	-82*	-2%
CN(c1ccccc1)c1ccc(/C=C(\C#N)c2nnc3n2CCCCC3)cc1[N+](=O)[O-]	.	-1	-91*	-3%
O=C(O)c1ccc(F)c(S(=O)(=O)Nc2cccc(F)c2)c1	.	.	.	-3%
O=C(CCl)NCCN1C(=O)S/C(=C\c2cccnc2)C1=O	12%	.	.	.
COc1ccc(-n2c(=S)[nH]c3c(oc4ccccc43)c2=O)cc1	6.3µM*	.	30	-10%
COc1ccc(NC(=O)c2ccco2)cc1NC(=O)COc1ccccc1Cl	.	2	.	.
COCCNc1nc(CSc2ccccc2)nc2sc(C)c(C)c12	.	9	-86*	-3%
